Results reported in PubChem BioAssay (NCATS).
Results filed as inconclusive are left out. A call without a number means that no potency is given here. Unmarked numbers belong to inactive results. Active and inactive are the calls of the source. Calls follow the shape of the dose curve; as a rule, active = well fitted curve in the direction sought with a large enough effect; inconclusive = small, poorly fitted or top-dose-only effect, or another doubt; inactive = no such curve, though single readings can be large; an effect the other way counts as inactive or inconclusive.

Tests used:
[1] = test system: Hek293T; assay: Primary qHTS to identify gynecologic anti-cancer compounds using libraries of approved drugs and bioactive compounds (AID 1345084); details: Gynecologic cancer cell panel viability, ATPlite luminescence, 48 h, control line for the selectivity index; series mostly up to 57.5 µM; also: nearly all actives have a fitted effect of over 55% in size
Method in brief: (§1)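 48 h compound exposure at 37 C, 5% CO2; five-point qHTS. ATPlite luminescence readout of cell ATP.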

[2] = test system: JEG-3; assay: as above; details: Gynecologic cancer cell panel viability, ATPlite luminescence, 48 h; series mostly up to 57.5 µM
Method in brief: as §1

[3] = test system: OV90; assay: as above; details: Gynecologic cancer cell panel viability, ATPlite luminescence, 48 h; series mostly up to 57.5 µM
Method in brief: as §1

[4] = test system: PA-1; assay: as above; details: Gynecologic cancer cell panel viability, ATPlite luminescence, 48 h; series mostly up to 57.5 µM
Method in brief: as §1

[5] = test system: SKOV3; assay: as above; details: Gynecologic cancer cell panel viability, ATPlite luminescence, 48 h; series mostly up to 57.5 µM
Method in brief: as §1

[6] = test system: Tov-21-G; assay: as above; details: Gynecologic cancer cell panel viability, ATPlite luminescence, 48 h; series mostly up to 57.5 µM
Method in brief: as §1

[7] = test system: Tov112D; assay: as above; details: Gynecologic cancer cell panel viability, ATPlite luminescence, 48 h; series mostly up to 57.5 µM
Method in brief: as §1

[8] = Drug repurposing screens with cells derived from glioblastoma tumor samples (AID 1345199); details: GBM patient neurospheres viability, ATP luminescence, 48 h; also: nearly all actives have a fitted effect of over 40% in size
Method in brief: (§2)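 Four patient lines of CD133+ GBM neurospheres were screened at several concentrations; hits were retested in those lines plus three slower-growing GBM lines, using 48-hour treatment and ATP-based viability.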

[9] = test system: astro; assay: as above; details: viability, ATP luminescence, 48 h; series mostly up to 45.9 µM
Method in brief: as §2

[10] = at 45.9 µM (top of the series), tumour line B
[11] = at 46.1 µM (top of the series), tumour line C
[12] = at 45.9 µM (top of the series), tumour line D
[13] = at 46 µM (top of the series), tumour line A
[14] = at 20 µM (top of the series), tumour line C
[15] = at 21.2 µM (top of the series), tumour line B
[16] = at 21.2 µM (top of the series), tumour line D
Potency is read from the fitted curve at half-maximal effect.

| Compound | Potency [1] | Potency [2] | Potency [3] | Potency [4] | Potency [5] | Potency [6] | Potency [7] | activity, negative = cell killing [8, 10] [%] | activity, negative = cell killing [8, 11] [%] | Potency ([8]; tumour line A) | activity, negative = cell killing [8, 12] [%] | activity, negative = cell killing [8, 13] [%] | Potency [9] | activity, negative = cell killing [8, 14] [%] | activity, negative = cell killing [8, 15] [%] | activity, negative = cell killing [8, 16] [%] | activity, negative = cell killing ([8]; at 21.3 µM (top of the series), tumour line A) [%] |
| --- | --- | --- | --- | --- | --- | --- | --- | --- | --- | --- | --- | --- | --- | --- | --- | --- | --- |
| Clc1cccc(C(c2ccc3nc[nH]c3c2)n2ccnc2)c1 (stereo not given) | inactive | inactive | inactive | inactive | inactive | inactive | inactive |  |  |  |  |  |  |  |  |  |  |
| C#C[C@]1(O)CC[C@H]2[C@@H]3CCc4cc(OC)ccc4[C@H]3CC[C@@]21C | inactive | inactive | inactive | inactive | inactive | inactive | inactive | -27.2 | -5.96 | 39.8 µM (active) |  |  |  |  |  |  |  |
| CCCCC(CC)COC(=O)/C=C/c1ccc(OC)cc1 (stereo not given) | inactive | inactive | inactive | inactive | inactive | inactive | inactive | -11.8 | 6.67 |  | -6.07 | -26.1 | inactive |  |  |  |  |
| CC(=O)Oc1ccc(C)cc1 | inactive | inactive | inactive | inactive | inactive | inactive | inactive | -11.7 | -10.6 |  | -7.35 | -28.8 | inactive |  |  |  |  |
| O=S(c1cc(Cl)cc(Cl)c1O)c1cc(Cl)cc(Cl)c1O | inactive | inactive | inactive | inactive | inactive | inactive | inactive | -23.8 | -26.7 | 28.2 µM (active) | -25 |  |  |  |  |  |  |
| NC(=O)c1ccccc1O | inactive | inactive | inactive | inactive | inactive | inactive | inactive | -6.32 | 4.05 |  | 0.802 | -27.6 | inactive |  |  |  |  |
| CCOCCn1c(N2CCCN(C)CC2)nc2ccccc21 | inactive | inactive | inactive | inactive | inactive | inactive | inactive | -14.8 | -16 | 17.8 µM (active) | -9.28 |  | inactive |  |  |  |  |
| N/C(=N\N=C\c1ccc(Cl)cc1)N/N=C/c1ccc(Cl)cc1 | inactive | inactive | inactive | inactive | 31.6 µM (active) | inactive | inactive |  |  |  |  |  |  |  |  |  |  |
| COc1cc(C(=S)N2CCOCC2)ccc1O | inactive | inactive | inactive | inactive | inactive | inactive | inactive | -7.92 | -22.1 |  | 6.32 | -27.5 | inactive |  |  |  |  |
| CCCCCCCCCCCCCCC[C@H](O)[C@@H](N)CO | inactive | inactive | inactive | inactive | inactive | inactive | inactive |  |  |  |  |  |  |  |  |  |  |
| COc1ccc(-c2cc(C(F)F)nn2-c2ccc(S(N)(=O)=O)cc2)cc1F | inactive | inactive | inactive | inactive | inactive | inactive | inactive | -10.4 | 2.98 |  | -9.89 | -29.7 | inactive |  |  |  |  |
| CCNC(=O)NCc1cccc(Cl)c1 | inactive | inactive | inactive | inactive | inactive | inactive | inactive | -11.2 | -10.1 |  | -6.28 | -30 | inactive |  |  |  |  |
| CN(CCCN1c2ccccc2CCc2ccccc21)CC(=O)c1ccc(Cl)cc1 | inactive | inactive | inactive | inactive | inactive | inactive | inactive |  |  |  |  |  |  |  |  |  |  |
| CCN1CCCC(OC(=O)C(c2ccccc2)c2ccccc2)C1 (stereo not given) | inactive | inactive | inactive | inactive | inactive | inactive | inactive |  |  | 8.91 µM (active) |  |  | inactive | -5.6 | -12.3 | -10.7 |  |
| CC(=O)NO | inactive | inactive | inactive | inactive | inactive | inactive | inactive | -7.52 | 11.5 |  | -5.2 | -11.7 | inactive |  |  |  |  |
| C=C[C@@]1(C)CC(=O)[C@]2(O)[C@@]3(C)[C@@H](O)CCC(C)(C)[C@@H]3[C@H](O)[C@H](OC(C)=O)[C@@]2(C)O1 | inactive | inactive | inactive | inactive | inactive | inactive | inactive | 7.18 | -36.3 |  |  |  |  |  |  |  |  |
| NS(=O)(=O)c1cc2c(cc1Cl)NC(CC1CCCC1)NS2(=O)=O (stereo not given) | inactive | inactive | inactive | inactive | inactive | inactive | inactive |  |  |  |  |  | inactive | -10.8 | -9.27 | -11 | -13.5 |
| CCc1ccc(C(=O)C(C)CN2CCCCC2)cc1 (stereo not given) | inactive | inactive | inactive | inactive | inactive | inactive | inactive | -6.35 | -19 | 17.8 µM (active) | -22.1 |  | inactive |  |  |  |  |
